# Source: PubChem BioAssay AID743279 (National Center for Advancing Translational Sciences (NCATS), 2014)
# The campaign covered roughly 360,000 compounds. About 17,000 (4.7%) were called active. Inconclusive results (about 5%) are left out. The sample holds actives, similar compounds and a random draw of the others, so the mix is not that of the screen. Values without a mark were called inactive. Cut-off read from the data, not from the text of the source: active = activity change below about -50%; inconclusive = mostly about -30% to -49%; inactive = weaker than that.
# Test: qHTS for Inhibitors of Inflammasome Signaling: IL-1-beta AlphaLISA Primary Screen
# Conditions: THP-1 LPS/ATP IL-1B secretion, 16 h; at 57.5 µM, active compounds read low
# In short: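 THP-1 cells pretreated 1 hr with compounds (up to 57.5 uM final), then stimulated with LPS (250 ng/mL final) plus ATP (1.25 mM final); secreted IL-1B measured by AlphaLISA after 16 hr, decreased signal indicating inhibition.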
# % is set by controls: 0 for no effect and ±100 for the full control effect.
row,Compound,activity change
1,COc1ccc(-c2nn3c(-c4ccccc4)nnc3s2)cc1OC,-54.1% (active)
2,COc1cccc(/C=N/Nc2cc(C)nc(-c3ccccc3O)n2)c1O,-99.4% (active)
3,COc1cc(F)ccc1-c1cc(C(=O)NCC2CCCCC2)[nH]n1,-19.4%
4,CCNC(=O)CCc1nc(-c2ccc(C(C)(C)C)cc2)no1,-3.31%
5,CCOC1=C2[C@@H](CN(S(=O)(=O)c3ccc(C)cc3)[C@H]2c2ccccc2F)[C@H]2C(=O)N(Cc3ccccc3)C(=O)[C@H]2C1,0.677%
6,CC1(C)C2CCC1(C)C(OC(=O)c1ccc(O)cc1)C2 (stereo unspecified),9.54%
7,O=C(CCN1CCCCC1)Nc1ccc(F)c(F)c1,-0.386%
8,CS(=O)(=O)N(CC(=O)N1CCCC1)Cc1ccccc1,4.88%
9,CN/C(=C\[N+](=O)[O-])NCCSCc1csc(CN(C)C)n1,0.154%
10,CC(C)=C1SC(N2CCN(c3cccc(C)c3)CC2)=NC1=O,-56.9% (active)
11,CCOc1cc(/C=N/NC(=O)c2ccncc2)cc(Br)c1O,-14.1%
12,NS(=O)(=O)c1ccc(NC(=O)COC(=O)CCc2c[nH]c3ccccc23)cc1,0%
13,CN(Cc1ccc(C(F)(F)F)cc1)C(=O)[C@H]1O[C@@H](n2cnc3c(N)ncnc32)[C@H](O)[C@@H]1O,-14.1%
14,COC(=O)C[C@H]1C=C[C@H](NC(=O)c2ccc(F)cc2)[C@@H](CO)O1,-9.5%
15,COc1ccc(CCN(C(=O)COc2ccccc2)c2nc(-c3ccccc3)cs2)cc1OC,-19.6%
16,O=S1(=O)CC(N2CCSCC2)CN1Cc1cn(Cc2cccc(Cl)c2)nn1 (stereo unspecified),-25.6%
17,COc1ccc(NC(=O)C2Cc3c(-c4ccc(Cl)cc4)ccnc3O2)cc1 (stereo unspecified),-7.31%
18,CC(C)(O)C(=O)NN(C(=O)c1ccccc1)c1cccc(Br)c1,-15.5%
19,O=C(NC(Cc1ccccc1)C(=O)N1CCCC(C(F)(F)F)C1)c1ccccc1 (stereo unspecified),1.82%
20,C#Cc1ccc(NC(=O)C2(C)CCN2C(=O)Cc2ccc(-c3ccccc3)cc2)cc1 (stereo unspecified),-2.2%
21,C[C@H]1CN([C@@H](C)CO)C(=O)c2cc(-c3cccc(F)c3)cnc2O[C@@H]1CN(C)S(C)(=O)=O,7.01%

row,Compound,activity change
1,CC(=O)c1c(C)[nH]c(C(=O)COC(=O)c2cccs2)c1C,17.9%
2,O=C1CCN(CCc2ccccc2)CCN1CCOc1ccccc1,23.9%
3,O=C(O)c1ccc(F)c(S(=O)(=O)Nc2ccccc2)c1,0%
4,CC12CCC(=O)N1C(C(=O)NCCN1C(=O)S/C(=C\c3ccccc3F)C1=O)CS2 (stereo unspecified),-53.4% (active)
5,COc1ccc(Cn2c(C)c(C)c(C#N)c2NC(=O)Nc2ccc(F)cc2)cc1,31.5%
6,O=C(NCCc1ccc(F)cc1)c1n[nH]c2ccccc12,29.4%
7,COc1ccc(-c2nc3cnccn3c2NC(C)(C)CC(C)(C)C)cc1O,-71.3% (active)
8,CCCCN1C(N)=NC[C@@H]1Cc1ccccc1,5.9%
9,OCC1(Cc2ccccc2C(F)(F)F)CCN(Cc2cccc3cnccc23)CC1,-72.4% (active)
10,C=CCn1c(SCC(=O)c2ccc(Br)cc2)nnc1C(C)NC(=O)Cc1ccc(OC)cc1 (stereo unspecified),18.8%
11,CCCn1nnnc1NC(=O)COc1ccc(Cl)cc1C,-5.09%
12,O=C(Cc1ccc(Cl)cc1)NC1CCS(=O)(=O)C1 (stereo unspecified),-6.66%
13,O=C(Nc1ccc(Cl)cc1)c1csc([C@H]2C[C@H](O)[C@@H](CO)O2)n1,17.6%
14,COc1ccc(-c2csc(Nc3cccc(C)n3)n2)cc1OC,-7.72%
15,COc1cc2ccccc2cc1C(=O)N(CCN(C)C)c1nc2c(F)cccc2s1,14.7%
16,Cc1ccc(S(=O)(=O)N2CC[C@H]3[C@@H](C2)C(=O)C[C@@H](c2ccccc2)N3S(=O)(=O)c2ccc(C)cc2)cc1,-0.365%
17,O=C(Nc1ccncc1)c1ccc([N+](=O)[O-])cc1Cl,-15%
18,COc1ccc2nc(N3C(=O)C(O)=C(C(=O)c4ccco4)C3c3ccco3)sc2c1 (stereo unspecified),23.2%
19,OCCCNc1nccc(-c2cc(Nc3cccc(Cl)c3)ncn2)n1,-1.28%
20,CCOC(=O)[C@]12CCCC=C1N(CCC1=CCCCC1)C(=O)[C@H](CC(=O)N1CCOCC1)C2,12.3%
21,COc1ccc(S(=O)(=O)N2CCC(C(=O)NCCC(=O)NCCc3cccc(F)c3)CC2)cc1,-8.46%

row,Compound,activity change
1,O=C1CCCC2=C1C(c1cccs1)CC(=O)N2c1ccc(F)cc1 (stereo unspecified),20.1%
2,Cc1ccc(Cn2cc(C(=O)NN)c(=O)c3ccc(F)cc32)cc1,-11.4%
3,CCCCn1nnnc1C(c1ccccc1)N1CCN(c2ccccc2OC)CC1 (stereo unspecified),-1.89%
4,CCOc1ccc(C(=O)Nc2cccc(-c3ccc4nncn4n3)c2)cc1,0%
5,COC(=O)[C@H](Cc1ccccc1)NC(=O)Nc1ccc(S(N)(=O)=O)cc1,9.1%
6,COc1ccc(-c2[nH][nH]c(=O)c2NC(=O)c2ccc([N+](=O)[O-])cc2)cc1,16%
7,COc1ccc(-c2csc3nc(-c4ccccc4F)oc(=O)c23)cc1OC,-84.4% (active)
8,CC1CN(C(=O)c2ccc3c(c2)OCO3)OC(c2ccccc2)O1 (stereo unspecified),-0.281%
9,COc1cc(NC(=O)c2cc(-c3ccc(F)cc3OC(C)C)n[nH]2)cc(OC)c1OC,-6.74%
10,C[N+](C)(C)CCNC(=O)c1c[nH]c2ccccc12,24.4%
11,CN1CCOC1c1ccc(C2OCCN2C)cc1 (stereo unspecified),5.1%
12,OC(c1ccccc1)c1nc(/C=C/c2ccc(C(F)(F)F)cc2)cs1 (stereo unspecified),15.3%
13,CC(C)Oc1cc(F)ccc1-c1cc(C(=O)Nc2cccc(Cl)c2)[nH]n1,19.8%
14,CCc1c(N=O)c(-c2ccccc2)n(O)[n+]1[O-],-4.78%
15,Oc1ccc(-n2nnnc2SCc2c(F)cccc2Cl)cc1,-11.4%
16,CCOC(=O)C1(C)CCCN(C(=O)c2cccc(Cl)c2)C1 (stereo unspecified),37%
17,COc1ccccc1N1N=C(c2cccs2)CC1c1ccccc1 (stereo unspecified),24%
18,O=C(NCCc1ccccn1)c1cc(C(=O)C2CCCCC2)c[nH]1,3.93%
19,CCOC(=O)c1ccc(CS(=O)c2ccc(Cl)cc2)o1 (stereo unspecified),-4.53%
20,O=C(/C=C/c1ccco1)Nc1ccc(Oc2ccccc2)cc1,-58.1% (active)
21,COc1ccc(CCN2C(=O)C(C)=C(C)C2=O)cc1OC,-6.73%

row,Compound,activity change
1,CC(C)C1N=C2c3ccccc3N=C(SCC(=O)c3ccc(O)c(O)c3)N2C1=O (stereo unspecified),41.9%
2,COc1cc(C(=O)NCc2nnc(SCC(=O)c3ccc(Cl)cc3)o2)cc(OC)c1OC,9.13%
3,Cc1ccc(N2CCN(c3ccc(C)cc3)C2c2ccccn2)cc1,-6.85%
4,O=C(CN1CCSCC1)N/N=C/c1ccc(F)cc1,-9.62%
5,N#C/C(=C/c1ccc(N2CCCCC2)o1)C(=O)NCCc1c[nH]c2ccccc12,-56.8% (active)
6,Cc1ccc(COc2ccc(/C=N/NC(=O)CN3CCCCC3)cc2)cc1,-51.4% (active)
7,COc1ccc(C=C2CCC3C(CCCC34OCCO4)C2=O)cc1 (stereo unspecified),-24.6%
8,CC1(C)CC(CC(=O)O)C(=O)O1 (stereo unspecified),-17%
9,CC12c3ccccc3C(c3ccccc31)C1C(=O)N(Cc3cccnc3)C(=O)C12 (stereo unspecified),-50.6% (active)
10,Cc1onc(-c2ccccc2)c1-c1nnc(COC(=O)c2ccc(N(C)C)cc2)o1,21.8%
11,O=C(CSc1ncn[nH]1)NCc1ccc2c(c1)OCO2,17.5%
12,CCOC(=O)C1=C(COC(=O)[C@H](C)NS(=O)(=O)c2ccccc2F)NC(=O)NC1C (stereo partly specified),-51.3% (active)
13,CCOC(=O)[C@]12CCC=C1N(Cc1ccccc1)C(=O)[C@H](CC(=O)N1CCCC1)C2,48.2%
14,CCCCNc1nc2c(c(=O)n(C)c(=O)n2C)n1Cc1cccc(OC)c1,-59.5% (active)
15,O=C(Nc1cccc(-c2cscn2)c1)C1CCN(Cc2ccsc2)CC1,-28.7%
16,O=C(NCc1ccccc1)C1=C[C@@H](c2ccc(C(F)(F)F)cc2)C[C@@H](OCc2ccc(CO)cc2)O1,-53.9% (active)
17,CCOC(=O)/C(=C\c1ccc([N+](=O)[O-])cc1)C(=O)c1cc(C(C)=O)c(Nc2ccccc2)s1,-116% (active)
18,O=C(COC(=O)c1cncc(Br)c1)Nc1ccc(S(=O)(=O)N2CCOCC2)cc1,-5.39%
